# Calls of active or inactive are those of the source. Unless noted, the rule behind the calls is not given here.
# What was measured:
# [1] = A549 cell viability effects, profiling panel, calcein-AM fluorescence, 48 h, basal (AID 1162); details: higher = more signal; note: test concentration not given here
# [2] = adipocyte viability effects, profiling panel, cell-based, 3T3-L1 adipocytes, calcein-AM fluorescence, 48 h, basal (AID 1163); details: 3T3-L1 adipocytes viability, higher = more signal; note: test concentration not given here
# [3] = HepG2 cell viability effects, profiling panel, calcein-AM fluorescence, 48 h, basal (AID 1164); details: higher = more signal; note: test concentration not given here
# [4] = MM1S cell viability effects, profiling panel, calcein-AM fluorescence, 48 h, basal (AID 1165); details: higher = more signal;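 note: viability of MM1S multiple myeloma cells under basal unstimulated conditions; test concentration not given here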
# [5] = basal RPMI8226 viability, no added stimulus, profiling panel, cell-based, calcein-AM fluorescence, 48 h, PK04 Diversity Set (AID 1166); details: RPMI8226 myeloma viability, higher = more signal;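 note: cells grown under basal conditions without added stimulus; test concentration not given here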
# [6] = basal HepG2 mitochondrial membrane potential changes, profiling panel, cell-based, JC-1 fluorescence, 24 h, 100 nL compound (AID 1167); details: higher = more signal; note: test concentration not given here
# [7] = basal 3T3-L1 adipocyte mitochondrial potential changes, profiling panel, cell-based, JC-1 fluorescence, 3T3-L1 adipocytes, 24 h, 100 nL compound (AID 1168); details: JC-1 mitochondrial fluorescence, higher = more signal, called active from +8 up or from −8 down; note: test concentration not given here
# [8] = basal RPMI8226 mitochondrial membrane potential changes, profiling panel, cell-based, JC-1 fluorescence, 24 h, 100 nL compound (AID 1169); details: RPMI8226 myeloma, JC-1 mitochondrial potential fluorescence, higher = more signal; note: test concentration not given here
# [9] = basal MM1S mitochondrial membrane potential changes, profiling panel, cell-based, JC-1 fluorescence, 24 h, 100 nL compound (AID 1170); details: higher = more signal; note: test concentration not given here
# [10] = A549 lung cancer cell viability effects, profiling panel, resazurin fluorescence, 24 h, PK04 Diversity Set (AID 1171); details: higher = more signal, called active from +8 up or from −8 down; note: test concentration not given here
# [11] = HepG2 liver cancer cell viability effects, profiling panel, resazurin fluorescence, 24 h, PK04 Diversity Set (AID 1172); details: higher = more signal; note: test concentration not given here
# [12] = basal S. cerevisiae growth modulation, no modifier, primary screen, OD600, strain BY4716, 24 h, basal condition (AID 1173); details: OD600, 24 h, higher = more signal, called active from +8 up or from −8 down
# [13] = MM1S myeloma cell viability, profiling panel, resazurin fluorescence, basal, 24 h, PK04 Diversity Set (AID 1174); details: higher = more signal, called active from +8 up or from −8 down;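 note: MM1S multiple myeloma cell line; test concentration not given here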
# [14] = biological target: Dihydroorotate dehydrogenase (quinone), mitochondrial (Plasmodium falciparum (isolate 3D7)) (UniProt Q08210); assay: PfDHODH enzyme inhibitors, primary screen, biochemical, C-terminal His tag, absorbance 600 nm (AID 1175); details: DCIP absorbance 600 nm, higher = more signal, called active from +8 up or from −8 down;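 note: recombinant parasite enzyme with a five histidine tag at its C terminus; test concentration not given here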
# [15] = P. aeruginosa biofilm formation inhibitors, primary screen, strain PAO1, LB-PBS medium, absorbance 600 nm (AID 1176); note: test concentration not given here; details: P. aeruginosa PAO1 growth/biofilm, A600, 12 h; higher = more signal
# [16] = S. cerevisiae RM11-1a growth modifiers, primary screen, strain RM11-1a, OD600, basal, 24 h (AID 1177); details: OD600, 24 h, higher = more signal, called active from +8 up or from −8 down;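 note: cultures grown under basal conditions with no added stressor; test concentration not given here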
# [17] = E. coli acrAB mutant growth effects, primary screen, E. coli filamentation inducers, strain DRC39, OD650, 24 h (AID 1178); details: higher = more signal, called active from +8 up or from −8 down;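 note: growth measured as culture turbidity by optical density at 650 nm; test concentration not given here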
# [18] = E. coli acrAB mutant growth effects, primary screen, E. coli filamentation inducers, strain DRC39, OD650, 48 h (AID 1179);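 note: screen aims at cell division blockers that make cells filament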; details: E. coli DRC39 delta-acrAB growth, higher = more signal, called active from +8 up or from −8 down
# [19] = RPMI8226 myeloma cell viability, profiling panel, resazurin fluorescence, basal, 24 h, PK04 Diversity Set (AID 1180); details: higher = more signal;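 note: RPMI8826 multiple myeloma cell line at 5000 cells per well; test concentration not given here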
# [20] = biological target: E3 ubiquitin-protein ligase XIAP (Homo sapiens) (UniProt P98170); assay: XIAP binders, primary screen, biophysical, small-molecule microarray, fluorescence 635 nm (AID 1181); details: small-molecule microarray binding, higher = more signal;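 note: score merges 667 nm emission and signal to noise over triplicate slides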
# E3 ubiquitin-protein ligase XIAP (Homo sapiens), sequence (P98170 whole entry, looked up): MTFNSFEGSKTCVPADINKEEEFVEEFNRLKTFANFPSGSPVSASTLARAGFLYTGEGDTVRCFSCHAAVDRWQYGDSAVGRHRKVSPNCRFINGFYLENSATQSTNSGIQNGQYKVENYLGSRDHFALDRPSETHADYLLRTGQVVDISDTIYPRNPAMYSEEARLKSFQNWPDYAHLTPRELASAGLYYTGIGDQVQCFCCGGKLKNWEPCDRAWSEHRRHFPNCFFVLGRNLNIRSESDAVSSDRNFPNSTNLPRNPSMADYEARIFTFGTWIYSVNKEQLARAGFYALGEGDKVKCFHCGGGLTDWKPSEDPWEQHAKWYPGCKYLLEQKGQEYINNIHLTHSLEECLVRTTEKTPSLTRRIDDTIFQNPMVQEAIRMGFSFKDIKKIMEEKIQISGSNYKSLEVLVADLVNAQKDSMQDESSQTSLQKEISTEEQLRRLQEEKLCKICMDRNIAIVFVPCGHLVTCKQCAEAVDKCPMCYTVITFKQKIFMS
# Dihydroorotate dehydrogenase (quinone), mitochondrial (Plasmodium falciparum (isolate 3D7)), sequence (Q08210 whole entry, looked up): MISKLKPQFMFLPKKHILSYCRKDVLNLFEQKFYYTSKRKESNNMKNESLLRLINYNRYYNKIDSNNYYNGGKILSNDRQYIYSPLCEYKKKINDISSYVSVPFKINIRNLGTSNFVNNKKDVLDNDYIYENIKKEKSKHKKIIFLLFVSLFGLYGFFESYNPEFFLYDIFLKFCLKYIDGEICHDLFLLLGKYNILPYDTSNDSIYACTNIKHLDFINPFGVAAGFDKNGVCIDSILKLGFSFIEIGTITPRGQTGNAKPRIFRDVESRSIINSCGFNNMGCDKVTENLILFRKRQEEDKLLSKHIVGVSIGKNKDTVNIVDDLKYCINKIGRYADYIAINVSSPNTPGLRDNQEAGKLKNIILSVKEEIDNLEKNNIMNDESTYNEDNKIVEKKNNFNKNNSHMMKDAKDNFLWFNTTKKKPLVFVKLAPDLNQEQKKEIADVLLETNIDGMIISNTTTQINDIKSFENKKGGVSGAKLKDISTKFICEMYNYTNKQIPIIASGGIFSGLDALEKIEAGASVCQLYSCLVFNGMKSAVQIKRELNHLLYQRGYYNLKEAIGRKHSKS
Structure (SMILES),z-score [1],z-score [2],z-score [3],z-score [4],z-score [5],z-score [6],z-score [7],z-score [8],z-score [9],z-score [10],z-score [11],z-score [12],z-score [13],composite z-score [14],z-score [15],z-score [16],z-score [17],z-score [18],z-score [19],composite z-score [20]
COc1ccc([Si](C)(C)[C@@H]2[C@@H](CC(=O)N3Cc4ccccc4C[C@H]3CO)O[C@]3(C(=O)N(Cc4ccc(N5CCOC5=O)cc4)c4ccccc43)[C@H]2C)cc1,0.369,0.704,0.115,-1.07,-0.876,0.966,1 (inactive),-1.11,0.359,-0.674 (inactive),-0.231,-0.678 (inactive),-1.49 (inactive),-0.836 (inactive),1.18 (inactive),0.455 (inactive),0.868 (inactive),0.465 (inactive),-0.504,0.0049
O=C1C[C@@](C(=O)NCc2ccccc2)(c2ccc([N+](=O)[O-])cc2)[C@@H](c2ccc(CO)cc2)N1C1CCCCC1,0.691,1.34,2.22,0.406,0.956,2.33,1.58 (inactive),-0.343,0.242,-0.685 (inactive),-0.563,-0.517 (inactive),-0.163 (inactive),-1.58 (inactive),-0.0654 (inactive),-1.02 (inactive),0.639 (inactive),1.46 (inactive),-0.0381,-0.031
[N-]=[N+]=Nc1ccccc1C[C@@]1(C(=O)NCc2ccccc2)N=C(c2ccc(OCCCO)cc2)O[C@@H]1c1ccccc1N=[N+]=[N-],-1.58,1.31,-0.83,-3,-4.36,0.728,-0.182 (inactive),-1.23,-0.936,-0.996 (inactive),-0.664,-0.353 (inactive),-2.18 (inactive),0.366 (inactive),0.689 (inactive),0.105 (inactive),0.969 (inactive),-0.289 (inactive),-2.89,-0.113
COCCOC(=O)N1C(=O)[C@@]2(c3cc(C#CCCO)ccc31)[C@H](c1ccccc1OCCO)N1[C@H](c3ccccc3)[C@H](c3ccccc3)OC(=O)[C@H]1[C@@H]2C(N)=O,0.49,1.8,-0.112,-1.49,-4.2,0.446,1 (inactive),-1.22,-1.12,-0.0131 (inactive),-0.0989,1.42 (inactive),-1.49 (inactive),-0.0125 (inactive),-0.0199 (inactive),2.34 (inactive),0.641 (inactive),-0.605 (inactive),-1.45,-0.02
CC(=O)c1ccc(C(O)C2C=CC3C(=O)N(c4ccccc4)C(=O)C3N2Nc2ccc(C(C)C)cc2)cc1 (stereo not given),-0.301,-1.69,0.123,-1.1,-0.994,-2.03,-1.56 (inactive),-0.293,-1.29,-0.532 (inactive),-0.866,-0.829 (inactive),-1.44 (inactive),0.774 (inactive),0.503 (inactive),0.677 (inactive),0.481 (inactive),0.463 (inactive),-0.721,0.102
CC(C)(C)N1CC=CC23O[C@@H]4C=CCCOC(=O)C4[C@H]2C(=O)N(CCCCCCO)[C@@H]3C1=O (stereo not given in full),0.0905,-2.98,0.952,1.35,0.229,0.212,-0.501 (inactive),-0.0402,-0.516,-0.523 (inactive),0.0735,-0.437 (inactive),-0.176 (inactive),0.713 (inactive),-0.456 (inactive),0.735 (inactive),-0.0435 (inactive),0.43 (inactive),0.382,0.189
COc1ccc(NN2C(C(O)c3ccc(I)cc3)C=CC3C(=O)N(C4CCCCC4)C(=O)C32)cc1 (stereo not given),-0.302,-0.971,0.181,-1.06,0.295,0.126,0.0889 (inactive),0.0764,-1.65,1.47 (inactive),1.59,0.0997 (inactive),0.28 (inactive),0.526 (inactive),0.726 (inactive),0.475 (inactive),-0.558 (inactive),0.725 (inactive),-0.313,0.144
COc1ccc([Si](C)(C)[C@@H]2[C@@H](CC(=O)N3CCC[C@H]3CO)O[C@]3(C(=O)N(Cc4ccc(N5CCOC5=O)cc4)c4ccccc43)[C@H]2C)cc1,-0.526,1.05,-2.21,-2.64,-4.54,0.391,1.67 (inactive),-1.07,-1.75,-1.77 (inactive),-1.39,-0.793 (inactive),-2.01 (inactive),-2.19 (inactive),1.06 (inactive),-0.975 (inactive),0.0669 (inactive),0.459 (inactive),-2.98,0.0819
Cc1ccc(S[C@]2(C(=O)NC(C)C)CC(=O)N(C3CCCCC3)[C@@H]2c2ccc(CO)cc2I)cc1,-0.0909,0.0617,-0.938,-2.07,-2.68,1.06,-0.0605 (inactive),-0.351,-1.12,0.81 (inactive),0.748,0.27 (inactive),-0.611 (inactive),0.62 (inactive),0.462 (inactive),1.16 (inactive),0.384 (inactive),-0.138 (inactive),-2.01,-0.0559
CCOC(=O)C1=CC[C@@H](c2ccccc2)N(S(=O)(=O)c2ccc(C)cc2)[C@H]1c1ccccc1I,-0.855,-1.01,-0.47,-0.676,-0.965,1.5,-1.61 (inactive),1.14,-1.16,0.998 (inactive),0.76,1.25 (inactive),-0.0131 (inactive),-0.158 (inactive),1.05 (inactive),-0.217 (inactive),0.254 (inactive),0.202 (inactive),-1.16,-0.123
COc1ccc([Si](C)(C)[C@H]2[C@H](CC(=O)N3Cc4ccccc4C[C@H]3CO)O[C@@]3(C(=O)N(c4ccccc4)c4ccccc43)[C@@H]2C)cc1,-0.782,0.898,-0.755,-2.67,-4.49,0.959,-0.652 (inactive),-1.1,-0.81,0.698 (inactive),0.635,-1.89 (inactive),-2.45 (inactive),-1.05 (inactive),0.0943 (inactive),0.578 (inactive),0.346 (inactive),-0.288 (inactive),-2.1,-0.209
C=CCOC(=O)[C@H]1[C@@H]2C(=O)O[C@@H](c3ccccc3)[C@@H](c3ccccc3)N2[C@@H](c2ccc(OCCOC(=O)[C@@H]3C[C@@H]4C(=O)N[C@@H](CCCCNC(C)=O)C(=O)N4[C@@H]3c3cccc(OCCO)c3)cc2)[C@]12C(=O)Nc1ccccc12,-0.389,0.585,-0.567,-0.0545,0.879,1.24,2.61 (inactive),-0.615,-0.966,-0.165 (inactive),-0.16,1.19 (inactive),0.222 (inactive),0.277 (inactive),2.87 (inactive),1.52 (inactive),0.253 (inactive),0.0636 (inactive),0.147,0.0623
COCCOC(=O)N1C(=O)[C@@]2(c3cc(C#CCCO)ccc31)[C@H](C(N)=O)[C@H]1C(=O)O[C@H](c3ccccc3)[C@H](c3ccccc3)N1[C@@H]2c1ccccc1OCCO,-0.21,-0.0387,-0.16,-1.87,-2.92,-0.529,0.181 (inactive),-0.821,-1.47,-0.191 (inactive),-0.231,1.11 (inactive),-2.76 (inactive),0.754 (inactive),0.594 (inactive),2.34 (inactive),0.354 (inactive),0.449 (inactive),-1.95,-0.124
CCCN1C(=O)[C@]2(CCC(=O)OC(C)(C)C)N=C(c3ccc(OCCCO)cc3)O[C@@H]2c2ccccc21,-1.19,0.92,-1.49,-3.41,-4.37,1.01,2.01 (inactive),-1.32,-1.54,-0.965 (inactive),-0.154,-0.836 (inactive),-2.08 (inactive),0.023 (inactive),3.33 (inactive),0.654 (inactive),1.08 (inactive),0.0565 (inactive),-2.7,0.118
Cc1ccc(S[C@]2(C(=O)NCCCN(C)C)CC(=O)N(Cc3ccccc3C(F)(F)F)[C@@H]2c2ccc(CO)cc2I)cc1,0.476,0.449,-0.297,-2.72,-1.87,-0.817,-0.395 (inactive),-0.302,-1.35,0.537 (inactive),0.0689,-4.57 (inactive),-3.16 (inactive),-0.168 (inactive),-0.0065 (inactive),-1.55 (inactive),-0.108 (inactive),-0.65 (inactive),-1.42,0.191
CCCC#C[Si](O[C@H](CC)c1cn(Cc2ccccc2)nn1)(C(C)C)C(C)C,-0.164,-0.782,0.709,-0.588,-0.439,0.0193,-0.497 (inactive),0.973,-1.16,-0.406 (inactive),-0.394,-14.2 (active),-1.05 (inactive),-0.205 (inactive),0.0763 (inactive),-0.0787 (inactive),-0.393 (inactive),-0.195 (inactive),-0.754,-0.173
COCCOC(=O)N1C(=O)[C@@]2(c3ccccc31)[C@H](C(=O)N1CCN(c3ncccn3)CC1)[C@H]1C(=O)O[C@H](c3ccccc3)[C@H](c3ccccc3)N1[C@@H]2c1ccccc1OCCO,1.14,0.549,-0.0577,0.0079,-0.203,-0.195,0.204 (inactive),-0.248,-0.742,-0.166 (inactive),-0.482,1.76 (inactive),-0.684 (inactive),-1.35 (inactive),3.3 (inactive),2.04 (inactive),0.858 (inactive),0.611 (inactive),1.69,-0.0095

# From PubChem BioAssay
